Results on eight molecules are retold here after PubChem BioAssay (Tox21).

Unmarked numbers belong to inactive results. Results filed as inconclusive are left out. Active and inactive are the calls of the source. Unless noted, calls follow the shape of the dose curve; as a rule, active = well fitted curve in the direction sought with a large enough effect in the repeat runs; inconclusive = weak or mixed curves; inactive = no such curve, though single readings can be large; an effect the other way counts as inactive or inconclusive.

Assay [1] is described as follows: qHTS assay for small molecules that induce genotoxicity in human embryonic kidney cells expressing luciferase-tagged ATAD5 (AID 651632). Also: nearly all actives have a fitted effect of over 15% in size. Also: potency is read from the fitted curve at half-maximal effect. The method in brief:
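HEK293T cells carrying a luciferase reporter tagged to ATAD5 were exposed to compound or DMSO vehicle for 16 hr at 37C, 5% CO2. Amplite was added, and after 30 min at room temperature luciferase activity was read as a marker of ATAD5 induction.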
A general note: Quantitative high-throughput screening tests each substance at several concentrations.

Assay [2] in a line: qHTS assay for small molecule agonists of the p53 signaling pathway - cell viability (AID 651633; calls by dose curve;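 also: p53RE-bla HCT reporter cells with a stable beta-lactamase p53 reporter; series mostly up to about 83 µM; nearly all actives have a fitted effect of over 30% in size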). The method in brief:
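p53RE-bla cells, seeded at 4,000 per well and rested 5 h at 37 C/5% CO2, received compounds in DMSO for 16 h at 37 C. CellTiter-Glo was then added, and luminescence was read after 30 min at room temperature to gauge cytotoxicity.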

Assay [3] in a line: qHTS assay for small molecules that induce genotoxicity in human embryonic kidney cells expressing luciferase-tagged ATAD5 - cell viability (AID 651634; calls by dose curve; also: nearly all actives have a fitted effect of over 25% in size). The method in brief:
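HEK293T cells expressing luciferase-tagged ATAD5 were exposed to compound or DMSO for 15.5 hr at 37C, 5% CO2. Viability was then read as live-cell protease activity by CellTiter-Fluor fluorescence after 30 min at 37C.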

A short description of assay [4]: qHTS assay for small molecule disruptors of the mitochondrial membrane potential - cell viability (AID 720634; calls by dose curve;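 also: human HepG2 liver cancer cells; series mostly up to about 83 µM; nearly all actives have a fitted effect of over 20% in size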). The method in brief: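 HepG2 cells seeded overnight at 37 C, then exposed to compound or DMSO for 1 hr at 37 C, 5% CO2. m-MPI dye added, then CellTiter-Glo for 30 min at room temperature; viability read as ATP luminescence.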
Assay [5] can be described thus: qHTS assay for small molecule disruptors of the mitochondrial membrane potential (AID 720635). The method in brief: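 HepG2 cells (2,000/well) attached overnight at 37C, then took compound for 1 hr at 37C, 5% CO2. Mito-MPS dye was added for 30 min; fluorescence was read at 490/535 nm (monomers) and 540/590 nm (aggregates).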
The nature of assay [6]: qHTS assay to test for compound auto fluorescence at 590 nm (red) in HepG2 cells (AID 720674). The method in brief:
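Rose Bengal sodium served as the red fluorophore standard. HepG2 monolayers (overnight attachment, MEM with 10% FBS) were exposed to test compounds for 1 hr at 37 C and read at Ex 540/Em 590 nm.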

The nature of assay [7]: qHTS assay to test for compound auto fluorescence at 535 nm (green) in HepG2 cells (AID 720675).
A short description of assay [8]: qHTS assay to test for compound auto fluorescence at 460 nm (blue) in HEK293 cells (AID 720678). The method in brief:
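Auto fluorescence in the blue band was quantified as triamterene equivalency. HEK293 cells were seeded at 2,000/well, dosed after a 4-5 hr attachment, and kept overnight at 37C before the 405/460 nm reading.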

Assay [9] can be described thus: qHTS assay to test for compound auto fluorescence at 590 nm (red) in HEK293 cells (AID 720679). The method in brief: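 Autofluorescence equivalency to Rose Bengal sodium, 540/590nm, in HEK293 cells exposed overnight to 23 nL compound per well.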
A short description of assay [10]: qHTS assay to test for compound auto fluorescence at 535 nm (green) in HEK293 cells (AID 720680).
The nature of assay [11]: qHTS assay to test for compound auto fluorescence at 460 nm (blue) in HEK293 cell free culture (AID 720681). The method in brief: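 Test compounds were pinned into cell-free culture medium (DMEM with 10% FBS) and fluorescence was read directly at Ex/Em 405/460 nm. Signals were expressed as fluorescence equivalents of triamterene, with DMSO vehicle as control.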
A short description of assay [12]: qHTS assay to test for compound auto fluorescence at 535 nm (green) in HEK293 cell free culture (AID 720682). The method in brief: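 Compounds were pin-transferred into cell-free DMEM with 10% FBS, and green fluorescence was read at excitation 485 nm and emission 535 nm. Intensities were expressed as fluorescein-equivalent values.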
The nature of assay [13]: qHTS assay to test for compound auto fluorescence at 590 nm (red) in HEK293 cell free culture (AID 720683). The method in brief: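 Tox21 10K library compounds were pinned into cell-free DMEM with 10% FBS and fluorescence was read at excitation 540 nm. Activity is expressed as Rose Bengal sodium equivalency.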
Assay [14] is described as follows: qHTS assay to test for compound auto fluorescence at 590 nm (red) in HepG2 cell free culture (AID 720684). The method in brief:
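Measured in medium alone (MEM containing 10% FBS) following pintool addition of compound; emission at 590 nm with 540 nm excitation, referenced to Rose Bengal sodium.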

Assay [15] in a line: qHTS assay to test for compound auto fluorescence at 460 nm (blue) in HepG2 cell free culture (AID 720685). The method in brief: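 Compound (23 nL) or DMSO pinned into cell-free MEM with 10% FBS; blue fluorescence read at 405/460 nm excitation/emission, expressed as auto-fluorescence equivalency to triamterene.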
Assay [16] in a line: qHTS assay to test for compound auto fluorescence at 535 nm (green) in HepG2 cell free culture (AID 720686).
A short description of assay [17]: qHTS assay to test for compound auto fluorescence at 460 nm (blue) in HepG2 cells (AID 720687). The method in brief: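 Cells (2,000/well in MEM with 10% FBS) attached overnight at 37 C, then were exposed to compound or DMSO for 1 hr at 37 C, 5% CO2. Fluorescence read at Ex/Em 405/460 nm, expressed as triamterene-equivalent signal.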
For assay [18], the target named is Glucocorticoid receptor (Homo sapiens) (UniProt P04150). Kind of assay: qHTS assay to identify small molecule agonists of the glucocorticoid receptor (GR) signaling pathway (AID 720691; active = well fitted activation curve with a large enough effect in the signal ratio in the repeat runs, not every such curve was filed as active; the % refers to the signal ratio). The method in brief: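 GR-bla HeLa cells (beta-lactamase reporter under glucocorticoid response element) were plated 4 h at 37 C/5% CO2, given compounds in DMSO, and incubated 18 h at 37 C. LiveBLAzer B/G FRET substrate was added for 2 h at room temperature, then fluorescence intensity read.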

Assay [19] has the same target. The assay can be described thus: qHTS assay to identify small molecule antagonists of the glucocorticoid receptor (GR) signaling pathway (AID 720692; active = well fitted inhibition curve with a large enough effect in the signal ratio in the repeat runs, not every such curve was filed as active; the % refers to the signal ratio). The method in brief: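 GR-bla HeLa cells (beta-lactamase reporter under glucocorticoid response element) were pre-plated 4 h at 37 C, treated with compounds plus 5 nM dexamethasone (final) for 18 h, then read by LiveBLAzer B/G FRET fluorescence after 2 h.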

Sequence of Glucocorticoid receptor (Homo sapiens) (P04150 whole entry, looked up): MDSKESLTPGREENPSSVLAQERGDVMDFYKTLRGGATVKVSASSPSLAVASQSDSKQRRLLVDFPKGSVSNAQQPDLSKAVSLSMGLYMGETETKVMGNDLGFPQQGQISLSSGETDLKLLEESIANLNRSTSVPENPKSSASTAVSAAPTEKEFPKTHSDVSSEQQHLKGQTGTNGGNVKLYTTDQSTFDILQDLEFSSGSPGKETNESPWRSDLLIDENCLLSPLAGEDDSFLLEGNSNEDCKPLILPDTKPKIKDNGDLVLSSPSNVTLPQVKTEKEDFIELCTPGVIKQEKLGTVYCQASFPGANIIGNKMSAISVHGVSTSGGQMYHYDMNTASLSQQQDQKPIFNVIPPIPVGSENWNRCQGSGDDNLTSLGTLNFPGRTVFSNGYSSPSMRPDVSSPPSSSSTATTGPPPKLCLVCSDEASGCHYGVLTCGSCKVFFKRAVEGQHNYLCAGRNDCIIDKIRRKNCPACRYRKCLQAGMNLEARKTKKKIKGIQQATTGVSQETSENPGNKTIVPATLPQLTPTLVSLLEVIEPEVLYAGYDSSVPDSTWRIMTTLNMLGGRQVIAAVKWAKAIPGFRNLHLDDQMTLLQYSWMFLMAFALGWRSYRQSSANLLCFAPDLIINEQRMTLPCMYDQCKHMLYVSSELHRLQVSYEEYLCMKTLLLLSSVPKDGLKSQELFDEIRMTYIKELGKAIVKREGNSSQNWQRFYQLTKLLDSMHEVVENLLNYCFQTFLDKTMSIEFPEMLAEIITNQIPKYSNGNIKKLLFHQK

With `C/C(=N\O)c1ccc(OCC(=O)N2CCCCC2)cc1`, the Potency in assay [1] is 23.7 µM (active). Moreover, the outcome in assay [2], in assay [3], in assay [4], in assay [6], in assay [7] and in [8] was inactive. Also, the molecule was called inactive in assay [9], in [10], in assay [11], in [12], in assay [13] and in assay [14]. Further, the molecule was called inactive in assay [15], in assay [16] and in [17]. For the same molecule, the Potency entry in [5] is “inactive”.
With `CC(C)(C)c1ccc(N)cc1`, the Potency entry in assay [1], in assay [5] and in assay [18] was “inactive” in each case. The call in assay [2], in assay [3], in [4], in [6], in [7] and in assay [8] was inactive. Besides, the outcome in assay [9], in assay [10], in assay [11], in assay [12], in assay [13] and in assay [16] was inactive. The molecule was called inactive in assay [17].
For the molecule `CC[C@@]1(c2ccccc2)NC(=O)N(C)C1=O`, the Potency result in assay [1] is “inactive”. For the same molecule, the result in [3], in [4], in assay [6], in assay [7], in [8] and in assay [9] was inactive. Also, the call in assay [10], in [11], in [12], in assay [13], in [14] and in assay [15] was inactive. Further, the molecule was classed as inactive in assay [16] and in [17].
As to `CCC(C)c1nccnc1OC` (centres undefined), the Potency result in [1], in assay [5] and in assay [18] was “inactive” in each case. Also, the result in [2], in assay [3], in assay [4], in assay [6], in assay [7] and in assay [8] was inactive. The molecule was classed as inactive in [9], in assay [10], in assay [11], in assay [13], in assay [14] and in [15]. The result in assay [17] and in assay [19] was inactive.
With `Nc1nc(Cl)cc(Cl)n1`, the Potency result in assay [1], in assay [5] and in assay [18] was “inactive” throughout. Moreover, the molecule was classed as inactive in assay [3], in assay [4], in assay [6], in assay [7], in [8] and in [9]. Also, the molecule was classed as inactive in assay [10], in [11], in [13], in assay [14], in assay [15] and in [16]. The molecule was called inactive in [17] and in assay [19].
As for `CCOC(=O)c1ccc(N(C)C)cc1`, the Potency entry in [1] and in [18] was “inactive” throughout. Moreover, the call in [3], in assay [4], in assay [6], in assay [7], in assay [8] and in assay [9] was inactive. Besides, the result in [10], in [11], in assay [12], in assay [13], in assay [14] and in [15] was inactive. Also, the molecule was called inactive in assay [16], in [17] and in assay [19].
Regarding `CC1(C)S[C@@H]2[C@H](NC(=O)Cc3ccccc3)C(=O)N2[C@H]1C(=O)O` (tested in a mixture with another compound), the Potency entry in assay [1] and in assay [18] was “inactive” in each case. The result in assay [2], in [3], in assay [4], in assay [6], in assay [7] and in [8] was inactive. The result in assay [9], in assay [10], in assay [11], in assay [12], in [13] and in [14] was inactive. For the same molecule, the molecule was classed as inactive in assay [15], in assay [16] and in assay [17].
Consider `CC(=O)OCC(=O)[C@@]1(O)CC[C@H]2[C@@H]3CCC4=CC(=O)C=C[C@]4(C)[C@H]3[C@@H](O)C[C@@]21C`, for which the Potency entry in assay [1] was “inactive”. Moreover, the molecule was called inactive in assay [3], in assay [4], in [6], in [7], in assay [8] and in [9]. Further, the molecule was classed as inactive in [10], in [11], in assay [13], in assay [14], in assay [16] and in assay [17].
